DT40 TDP1 CPT – qHTS for Inhibitors of human tyrosyl-DNA phosphodiesterase 1 (TDP1): qHTS in cells in presence of CPT. chicken DT40 Tdp1-/-;hTDP1 cells + 20 nM CPT, ATP luminescence, 48 h. Potency, µM (top dose mostly 46.2 µM), inactives show top-dose activity change, negative = growth inhibition, hits mostly inhibitors. 420,000 tested, 12% active. AID 686979, 2013; further: potency means the concentration at half of the fitted maximal effect; on the % scale 0 is the no-effect control and ±100 the full control effect; nearly all actives have a fitted effect of over 55% in size
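Cell growth measured by CellTiter-Glo luminescence after a minimum 48 h, 37 C compound exposure with 20 nM CPT in Tdp1-knockout DT40 cells stably expressing hTDP1, seeded 400/well; qHTS titration format.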
uPA surface inh – qHTS for Inhibitors of Cell Surface uPA Generation | cell surface uPA generation assay, qHTS | AID 540303, 2011 | Potency, µM (series often up to 38.3 µM), for inactives: at the highest dose activity change, negative = inhibition, usual class: inhibitors | 330,000 tested, 0.31% active; active means well fitted inhibition curve with a large enough effect; inconclusive means small, poorly fitted or top-dose-only effect; inactive means no such curve, though single readings can be large or run the other way; tested in mouse RAW 264.7 cells; further: potency means the concentration at half of the fitted maximal effect; on the % scale 0 is the no-effect control and ±100 the full control effect; nearly all actives have a fitted effect of over 55% in size
TDP1 block – qHTS Assay for Inhibitors of Tyrosyl-DNA Phosphodiesterase (TDP1); Tyrosyl-DNA phosphodiesterase 1 (Homo sapiens), Q9NUW8; recombinant TDP1, AlphaScreen DNA substrate cleavage; Potency, µM (titrated, usually from 130 µM), inactives show top-dose activity change, negative = inhibition, actives largely listed as inhibitors; 350,000 tested, 0.28% active; AID 485290, 2010; further: potency means the concentration at half of the fitted maximal effect; on the % scale 0 is the no-effect control and ±100 the full control effect; nearly all actives have a fitted effect of over 40% in size
Target sequence (Q9NUW8 whole entry, looked up): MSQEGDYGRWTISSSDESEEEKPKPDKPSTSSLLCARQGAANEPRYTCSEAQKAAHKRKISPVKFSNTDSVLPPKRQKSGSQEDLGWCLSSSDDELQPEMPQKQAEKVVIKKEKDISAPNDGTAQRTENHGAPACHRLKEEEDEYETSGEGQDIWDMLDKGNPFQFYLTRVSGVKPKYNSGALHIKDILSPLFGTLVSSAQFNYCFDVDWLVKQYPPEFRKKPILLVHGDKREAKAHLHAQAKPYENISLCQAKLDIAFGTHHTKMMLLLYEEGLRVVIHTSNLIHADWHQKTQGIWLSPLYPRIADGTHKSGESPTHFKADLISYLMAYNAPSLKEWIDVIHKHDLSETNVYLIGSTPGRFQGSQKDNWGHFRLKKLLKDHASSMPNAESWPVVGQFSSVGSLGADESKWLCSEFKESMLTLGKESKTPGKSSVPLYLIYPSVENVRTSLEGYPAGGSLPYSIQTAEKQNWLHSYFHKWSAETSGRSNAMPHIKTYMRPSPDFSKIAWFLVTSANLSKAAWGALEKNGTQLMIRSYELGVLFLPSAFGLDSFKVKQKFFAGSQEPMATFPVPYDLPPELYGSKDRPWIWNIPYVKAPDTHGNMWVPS
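Tdp1 1 nM final; 15 min RT w/ cpd; substrate 15 nM, 5 min; beads 10 ug/ml, 10 min; AlphaScreen read. Neg ctrl: no enzyme.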
DT40 TDP1 no CPT – qHTS for Inhibitors of human tyrosyl-DNA phosphodiesterase 1 (TDP1): qHTS in cells in absence of CPT | AID 686978, 2013 | Potency, µM (top dose mostly 46.2 µM), inactives show at the top dose activity change, negative = growth inhibition, most hits filed as inhibitors | 420,000 tested, 15% active | DT40 Tdp1-/- hTDP1 cells, no CPT, ATP luminescence, 48 h; further: potency means the concentration at half of the fitted maximal effect; on the % scale 0 is the no-effect control and ±100 the full control effect; nearly all actives have a fitted effect of over 55% in size
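Luminescent ATP content (CellTiter-Glo) served as the growth readout. Knockout chicken DT40 cells expressing human TDP1 were exposed to compounds without camptothecin for a minimum 48 hr at 37 °C.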
miR-21 act – qHTS Assay for Modulators of miRNAs and/orActivators of miR-21 | AID 2288, 2010 | Potency, µM (doses to about 38.3 µM), for the others: at the highest dose activity change, positive = activation, most hits filed as activators | 340,000 tested, under 10 active | HeLa miR-21 FLuc reporter, luciferase, 48 h;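 further: % of control where 0% means no effect; miR-21 action dims this reporter so a rising signal means less miR-21 action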
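Compounds were titrated across several concentrations (up to approximately 40 uM) and incubated 48 hours with HeLa miR-21-FLuc reporter cells (miR-21 target sequence downstream of FLuc, endogenous miR-21). Readout was firefly luciferase luminescence after lytic detection reagent.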
* = called active by the depositor; ? = inconclusive; . = no result given; [ ] = dose if it differs, or a comment. Sampled rows, rich in hits. Any-hit rate of the full collection: about 16%. Unless noted, the call rests on the fitted dose curve; in most records, active means well fitted curve in the direction sought with a large enough effect; inconclusive means small, poorly fitted or top-dose-only effect, or another doubt; inactive means no such curve, though single readings can be large; an effect the other way counts as inactive or inconclusive.

SMILES	DT40 TDP1 CPT	uPA surface inh	TDP1 block	DT40 TDP1 no CPT	miR-21 act
CC1CC(C)(C)CC2(C1)NC(=O)N(CC(=O)Nc1cc([N+](=O)[O-])ccc1F)C2=O (stereo not drawn)	14.6µM*	2.4%	0.5%	10.3µM*	.
CCc1ccc2c(c1)C(c1ccc(N3CCOCC3)cc1)=NNC(c1ccncc1)=N2	-14.9%	1.6%	3.5%	-2.1%	0.9%
COc1cccc(-c2cc3nc(NCc4ccc5occc5c4)n(C)c(=O)c3s2)c1	-23.8%	.	.	?	.
Cc1ccccc1N=Cc1cccc(O)c1O	?	-10.7%	7.9%	10.3µM*	-0.5%
CN(C)C(CNc1ncnc2sc3c(c12)CCCCC3)c1ccco1 (stereo not drawn)	?	-0.4%	3.7%	18.4µM*	-18.4%
CCc1nc2c(OCCn3cccc3)cccn2c1N(C)C(=O)c1ccc(OC)cc1	5.7%	.	.	-4.8%	.
CCN(CC)CCCOc1ccc(C)cc1Br	-5.4%	1.4%	.	-25.9%	-2.0%
CN(CC(=O)Nc1ccc(F)cc1)C(=O)c1cccc(S(=O)(=O)N2CCN(c3ccccc3)CC2)c1	16.4µM*	-6.2%	-3.4%	20.6µM*	13.7%
CC(=O)Nc1ccc(S(=O)(=O)N2CCc3cc4c(cc3C2)OCCCO4)cc1	20.6µM*	0.9%	-3.9%	?	2.0%
CCOC(=O)c1csc(NC(C)=O)n1	-13.4%	3.4%	2.5%	-12.4%	-7.8%
COc1ccc(S(=O)(=O)n2nc(OCc3cccs3)cc2N)cc1	?	9.9%	6.4%	-25.0%	6.9%
COc1ccc(CCNC(=O)CN(c2ccccc2OC)S(=O)(=O)c2ccc(C)cc2)cc1	20.6µM*	3.7%	4.2%	23.1µM*	27.4%
Cc1ccc(S(=O)(=O)Cc2ccc(C(=O)N3CCN(c4cccc(Cl)c4)CC3)o2)cc1	0.651µM*	.	2.3%	0.651µM*	?
CCN1C(=O)S/C(=C/c2cn(C)c3ccccc23)C1=O	-4.3%	8.1%	2.8%	-20.2%	-23.1%
Cc1ccc(-c2csc(NCCn3c(-c4ccncc4)nc4cc(C(F)(F)F)ccc43)n2)cc1	29.1µM*	1.0%	2.3%	?	.
CCc1ccc2c(c1)C(O)(CC(=O)c1cccs1)C(=O)N2 (stereo not drawn)	?	-2.0%	-1.8%	?	-1.5%
Nc1ccccc1SC(CC(=O)c1ccccc1)c1cccc([N+](=O)[O-])c1 (stereo not drawn)	16.4µM*	.	.	5.17µM*	.
COc1ccc(Cl)cc1-c1cc(C(=O)NCc2cccs2)[nH]n1	11.6µM*	.	.	?	.
COc1cc2c(cc1OC)CN(C(=O)c1cccs1)CC2	-10.3%	-3.1%	4.9%	?	-20.9%
CCOC(=O)c1c(NC(=O)C(C)NCc2ccco2)sc2c1CCC(C)C2 (stereo not drawn)	?	-5.2%	4.7%	20.6µM*	10.7%
CC(=O)Nc1ccc(Nc2ccc3c4c(cc(=O)n3C)-c3ccccc3C(=O)c24)cc1	-24.8%	-8.2%	8.9%	6.51µM*	0.6%
CCc1ccc(NC(=O)CC2C(=O)N(c3cccc(C)c3)C(=O)N2Cc2cccc(OC)c2)cc1 (stereo not drawn)	?	.	2.8%	?	22.3%
COc1cccc(-c2nnc(SCC(=O)N3CCOCC3)o2)c1	-20.0%	7.2%	4.2%	-23.1%	-34.0%
CC(Sc1nc(NCc2ccccc2)nc(N2CCOCC2)n1)C(=O)Nc1ccccc1 (stereo not drawn)	?	1.4%	2.2%	20.6µM*	0.7%

High-throughput results (PubChem BioAssay)
